The nature of test [1]: qHTS assay for small molecules that induce genotoxicity in human embryonic kidney cells expressing luciferase-tagged ATAD5 (AID 651632). Note: nearly all actives have a fitted effect of over 15% in size. The gist of the method:
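Test compounds were delivered by pin tool onto HEK293T reporter cells (2,000/well) expressing ATAD5 fused to luciferase. After 16 hr at 37C, 5% CO2, Amplite was added for 30 min at room temperature and luminescence was measured.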

The nature of test [2]: qHTS assay for small molecule agonists of the p53 signaling pathway - cell viability (AID 651633; calls by dose curve; note: nearly all actives have a fitted effect of over 30% in size; note: potency is the fitted concentration of half-maximal effect). The method, boiled down: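 Viability counter-read: CellTiter-Glo luminescence (30 min, room temperature) in the same p53RE-bla plates. These plates had been exposed to compounds for 16 h at 37 C.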
Test [3] can be described thus: qHTS assay for small molecules that induce genotoxicity in human embryonic kidney cells expressing luciferase-tagged ATAD5 - cell viability (AID 651634; calls by dose curve; note: nearly all actives have a fitted effect of over 25% in size). The gist of the method: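 Quantitative high-throughput format. HEK293T cells expressing ATAD5 fused to luciferase were plated at 2,000 cells/well and treated 15.5 hr with compound versus DMSO. Viability was determined by fluorescent live-cell protease substrate, 30 min at 37C.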

Test [4] in a line: qHTS assay for small molecule disruptors of the mitochondrial membrane potential - cell viability (AID 720634; calls by dose curve;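 note: human HepG2 liver cancer cells; series mostly up to about 83 µM; nearly all actives have a fitted effect of over 20% in size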). The gist of the method:
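Same-well counter-screen: following the MMP dye addition, CellTiter-Glo was added to 1 hr compound-treated HepG2 cells and luminescence read after 30 min at room temperature.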

Test [5] is described as follows: qHTS assay to test for compound auto fluorescence at 590 nm (red) in HepG2 cells (AID 720674). The method, boiled down: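 1 hr compound incubation on HepG2 cells, 37 C, 5% CO2; plate read ex 540 nm / em 590 nm; intensities reported as Rose Bengal sodium equivalents.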
Test [6] is described as follows: qHTS assay to test for compound auto fluorescence at 535 nm (green) in HepG2 cells (AID 720675).
The nature of test [7]: qHTS assay to test for compound auto fluorescence at 460 nm (blue) in HEK293 cells (AID 720678). The gist of the method: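 Cells were seeded and left to adhere for 4-5 hr at 37C. Compounds were then pin-transferred. After an overnight incubation at 37C under 5% CO2, intrinsic fluorescence at 405/460 nm was measured and referenced to triamterene.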
Test [8] is described as follows: qHTS assay to test for compound auto fluorescence at 590 nm (red) in HEK293 cells (AID 720679). The gist of the method:
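Each well held 2,000 HEK293 cells in medium containing 10% dialyzed FBS. Following 4-5 hr attachment at 37C, 23 nL test compound or DMSO was added; plates sat overnight, and red fluorescence (540/590nm) was recorded.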

The nature of test [9]: qHTS assay to test for compound auto fluorescence at 535 nm (green) in HEK293 cells (AID 720680).
A short description of test [10]: qHTS assay to test for compound auto fluorescence at 460 nm (blue) in HEK293 cell free culture (AID 720681). The method, boiled down:
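Blue fluorescence (Ex 405/Em 460 nm, triamterene-equivalent) was read immediately after pin transfer of compound or DMSO into medium (DMEM, 10% FBS) without cells.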

Test [11] can be described thus: qHTS assay to test for compound auto fluorescence at 535 nm (green) in HEK293 cell free culture (AID 720682). The gist of the method:
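Intrinsic compound fluorescence is measured in culture medium containing 10% FBS, with excitation at 485 nm and detection at 535 nm, referenced to fluorescein.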

Test [12] is described as follows: qHTS assay to test for compound auto fluorescence at 590 nm (red) in HEK293 cell free culture (AID 720683). The gist of the method: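 Red-channel autofluorescence of compounds in culture medium (DMEM, 10% FBS), no cells, measured at 540/590 nm. Rose Bengal sodium is the reference fluorophore for equivalence.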
Test [13] can be described thus: qHTS assay to test for compound auto fluorescence at 590 nm (red) in HepG2 cell free culture (AID 720684). The gist of the method: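 No cells present: MEM + 10% FBS only. Compound pinned in, red label read (540/590 nm). Activity = fluorescence equivalent to Rose Bengal sodium.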
A short description of test [14]: qHTS assay to test for compound auto fluorescence at 460 nm (blue) in HepG2 cell free culture (AID 720685). The method, boiled down:
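Cell-free plates of MEM plus 10% FBS received 23 nL compound or DMSO vehicle; blue-channel (405/460 nm) intensity scored against triamterene as reference fluorophore.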

Test [15] is described as follows: qHTS assay to test for compound auto fluorescence at 460 nm (blue) in HepG2 cells (AID 720687). The method, boiled down: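 Blue-channel autofluorescence (Ex/Em 405/460 nm, triamterene-equivalent) was measured after 1 hr compound exposure at 37 C, 5% CO2. Cells were HepG2, plated overnight at 37 C in MEM plus 10% FBS.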
Test [16] addresses Glucocorticoid receptor (Homo sapiens) (UniProt P04150). Description: qHTS assay to identify small molecule agonists of the glucocorticoid receptor (GR) signaling pathway (AID 720691; active = well fitted activation curve with a large enough effect in the signal ratio in the repeat runs, not every such curve was filed as active; the % refers to the signal ratio). The gist of the method: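 A HeLa cervical cancer line expressing GR and a glucocorticoid response element-driven beta-lactamase gene is treated with compounds for 18 h; LiveBLAzer B/G FRET substrate is then applied and fluorescence read.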

Test [17] is described as follows: qHTS assay for small molecule disruptors of the mitochondrial membrane potential (AID 720635). Note: potency is the fitted concentration of half-maximal effect. The gist of the method:
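Mitochondrial membrane potential tracked with Mito-MPS dye, red aggregates (ex 540/em 590 nm) against green monomers (ex 490/em 535 nm). Compound treatment 1 hr at 37C, dye 30 min in HepG2.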

Test [18] can be described thus: qHTS assay to test for compound auto fluorescence at 535 nm (green) in HepG2 cell free culture (AID 720686).
In test [19] the target is Glucocorticoid receptor (Homo sapiens) (UniProt P04150). Kind of test: qHTS assay to identify small molecule antagonists of the glucocorticoid receptor (GR) signaling pathway (AID 720692; active = well fitted inhibition curve with a large enough effect in the signal ratio in the repeat runs, not every such curve was filed as active; the % refers to the signal ratio). The method, boiled down:
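GRE-bla HeLa line, dex-stimulated (5 nM final). Compound exposure 18 h, 37 C. Beta-lactamase FRET read after 2 h RT substrate.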

Values joined by “and” are separate entries in the source; they are usually repeats but may differ in a detail not shown here. Equal values may be shown once. Inconclusive results are not listed. Active and inactive are the calls of the source. Unless noted, calls come from the whole dose curve; as a rule, active = well fitted curve in the direction sought with a large enough effect in the repeat runs; inconclusive = weak or mixed curves; inactive = no such curve, though single readings can be large; an effect the other way counts as inactive or inconclusive.

Glucocorticoid receptor (Homo sapiens), sequence (P04150 whole entry, looked up): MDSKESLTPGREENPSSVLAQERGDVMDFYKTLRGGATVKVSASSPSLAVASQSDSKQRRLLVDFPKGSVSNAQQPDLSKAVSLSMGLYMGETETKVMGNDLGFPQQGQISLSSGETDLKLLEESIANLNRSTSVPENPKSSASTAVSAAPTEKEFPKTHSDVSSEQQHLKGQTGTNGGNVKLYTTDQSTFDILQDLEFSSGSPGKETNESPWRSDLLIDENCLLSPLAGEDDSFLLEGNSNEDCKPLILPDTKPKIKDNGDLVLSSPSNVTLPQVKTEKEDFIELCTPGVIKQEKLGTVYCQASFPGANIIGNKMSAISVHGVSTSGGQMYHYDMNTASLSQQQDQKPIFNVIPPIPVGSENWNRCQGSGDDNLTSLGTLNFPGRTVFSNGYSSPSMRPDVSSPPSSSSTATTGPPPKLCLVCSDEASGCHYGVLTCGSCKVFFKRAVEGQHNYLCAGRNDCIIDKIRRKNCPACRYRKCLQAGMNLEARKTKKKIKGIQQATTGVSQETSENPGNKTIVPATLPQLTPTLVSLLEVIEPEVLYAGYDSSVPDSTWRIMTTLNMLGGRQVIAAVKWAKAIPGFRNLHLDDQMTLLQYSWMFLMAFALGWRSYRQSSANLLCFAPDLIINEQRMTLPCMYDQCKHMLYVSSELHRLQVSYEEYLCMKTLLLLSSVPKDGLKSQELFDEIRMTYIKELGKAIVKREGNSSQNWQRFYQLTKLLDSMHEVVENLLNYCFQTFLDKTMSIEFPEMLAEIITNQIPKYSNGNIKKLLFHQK

`COc1ccc(C(=O)c2c(C)n(CCN3CCOCC3)c3ccccc23)cc1`: the Potency entry in test [1], in test [2], in [3], in test [4] and in [16] was “inactive” throughout. For the same molecule, the result in [5], in test [6], in [7], in [8], in test [9] and in test [10] was inactive. Also, the outcome in test [11], in [12], in [13], in test [14] and in test [15] was inactive.

Regarding `CC(C)[C@@H](C(=O)O[C@@H](C#N)c1cccc(Oc2ccccc2)c1)c1ccc(Cl)cc1`, the Potency entry in test [1], in test [2] and in test [3] was “inactive” each time. Further, in test [17], the Potency was 12.4 µM (active) and 30.6 µM (active). Further, the outcome in test [5], in [6], in test [7], in test [8], in test [9] and in test [11] was inactive. In addition, the outcome in test [12], in test [13], in [14], in test [18] and in test [15] was inactive.

As for `O=[N+]([O-])c1cc(Cl)c(Cl)cc1Cl`, the Potency entry in test [1], in [2], in test [3], in test [4], in test [16] and in test [19] was “inactive” throughout. Besides, the result in [5], in test [6], in test [7], in [8], in test [9] and in [10] was inactive. For the same molecule, the molecule was called inactive in test [11], in [12], in test [13], in test [14], in test [18] and in test [15].

On to `O=C(N/N=C/c1ccc([N+](=O)[O-])o1)c1cc([N+](=O)[O-])cc([N+](=O)[O-])c1O`, for which the Potency result in [1], in test [4], in [16] and in test [19] was “inactive” in each case. In addition, in [2], the Potency was 26.6 µM (active). For the same molecule, the molecule was called inactive in test [5], in test [6], in [8], in test [9], in [10] and in test [11]. The outcome in test [12], in test [13], in [14], in test [18] and in [15] was inactive.

On to `O=C1NC(=O)C(=O)C(=O)N1`, for which the Potency result in test [1], in [2], in test [3], in test [4], in [17] and in test [16] was “inactive” each time. Further, the result in test [5], in test [6], in test [7], in test [8], in test [9] and in test [11] was inactive. Further, the result in [12], in test [13], in [14], in test [18] and in test [15] was inactive.

`O=C(NC(=O)c1cc(F)c(F)cc1Cl)Nc1cc(F)ccc1N1CCC(C(=O)O)CC1`: the Potency result in test [1], in test [2], in test [3], in test [4] and in [16] was “inactive” each time. For the same molecule, the result in test [5], in [6], in test [8], in test [9], in test [11] and in [12] was inactive. Further, the result in [13], in test [14], in [18] and in test [15] was inactive.

With `Cc1cccc(C)c1NC1=NCCCS1`, the Potency result in test [1], in test [2], in [3] and in test [4] was “inactive” each time. Also, the result in test [5], in test [6], in [7], in test [8], in test [9] and in test [10] was inactive. Moreover, the molecule was classed as inactive in test [11], in test [12], in test [13], in [14], in test [18] and in [15].

On to `NCCc1cc(O)c(O)cc1O`, for which the Potency result in test [1], in [3], in test [4], in [17], in test [16] and in test [19] was “inactive” in each case. The call in test [5], in test [6], in test [7], in [8], in test [9] and in test [10] was inactive. For the same molecule, the molecule was classed as inactive in [11], in test [12], in [13], in test [14], in [18] and in test [15].

The record behind these values is PubChem BioAssay (Tox21).
